In PubChem BioAssay (Tox21):
Records with an inconclusive call do not appear. A call without a number means that no potency is given here. Unmarked numbers belong to inactive results. Active and inactive are the calls of the source. Calls come from the whole dose curve; as a rule, active = well fitted cell-killing curve with a large enough effect in the repeat runs; inconclusive = weak or mixed curves, or effect the other way; inactive = flat fitted curve, though single readings scatter.

What was measured:
[1] = cAMP Responsive Elements (CRE) small molecule antagonists, cell-based qHTS assay: qHTS cell viability counter screen (AID 2060913); note: nearly all actives have a fitted effect of over 40% in size
Outline: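 HEK293T CRE-bla, 2,000 cells/well, 18 h preincubation; cpd in DMSO + NKH477 0.25 uM final, 3 h 37 C/5% CO2; LiveBLAzer 2 h RT, then CellTiter-Glo 30 min RT, luminescence.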

[2] = cAMP Responsive Elements (CRE) small molecule agonists, cell-based qHTS assay: qHTS cell viability counter screen (AID 2060914);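 note: viability read after 3 h of compound exposure; nearly all actives have a fitted effect of over 50% in size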
Outline: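 HEK 293T CRE-bla; DMEM + 10% dialyzed FBS, 25 mM HEPES; 18 h pre-incubation; compound 3 h, 37 °C/5% CO2; CellTiter-Glo added after reporter read; luminescence after 30 min RT.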
Potency is the fitted concentration of half-maximal effect.

Row | Compound | Potency [1] | Potency [2] | viability change, negative = cytotoxic [1] | activity change, negative = cytotoxicity [2]
1 | CSc1ccc2c(c1)N(CCC1CCCCN1C)c1ccccc1S2 (stereo not drawn) | 60.9 µM (active) | 60.9 µM (active) | – | –
2 | C=C1C[C@@]23CC[C@H]4[C@@](C)(CCC[C@@]4(C)C(=O)O[C@@H]4O[C@H](CO)[C@@H](O)[C@H](O)[C@H]4O)[C@@H]2CC[C@]1(O[C@@H]1O[C@H](CO)[C@@H](O)[C@H](O[C@@H]2O[C@H](CO)[C@@H](O)[C@H](O)[C@H]2O)[C@H]1O[C@@H]1O[C@H](CO)[C@@H](O)[C@H](O)[C@H]1O)C3 | inactive | inactive | – | –
3 | C=CC(O)CCCCC (stereo not drawn) | inactive | inactive | – | –
4 | O=P(O)(O)OCC(O)CO (stereo not drawn) | inactive | inactive | – | –
5 | CC1=CC[C@@]23C[C@@H]1C(C)(C)[C@@H]2CC[C@H]3C | inactive | inactive | – | –
6 | CCCCCCCCCCCCCC(=O)OCC(O)CO (stereo not drawn) | inactive | inactive | – | –
7 | COc1cc(OC)nc(O[C@H](C(=O)O)C(OC)(c2ccccc2)c2ccccc2)n1 | inactive | inactive | – | –
8 | O=C(Cl)c1ccc(Cl)cc1Cl | inactive | inactive | – | –
9 | O=c1[nH][nH]c(=O)c2cc([N+](=O)[O-])ccc12 | inactive | inactive | – | –
10 | CCCCN(CCCC)C(=O)N(CCCC)CCCC | inactive | inactive | – | –
11 | COc1cc(NS(=O)(=O)c2ccc(N)cc2)nc(OC)n1 | inactive | inactive | – | –
12 | COc1cc2ncnc(Nc3cccc(Cl)c3)c2cc1OC | – | – | 6.79% [at 18.9 µM] | 4.77% [at 18.9 µM]
13 | Cc1cccc(N(C)C(=S)Oc2ccc3ccccc3c2)c1 | inactive | inactive | – | –
14 | CCC(OCCCOC)OC(C)=O (stereo not drawn) | inactive | inactive | – | –
